About 83,000 compounds went through this panel and 20% of them were active in at least one assay; those are over-represented in the sample as a whole.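 The endpoint reported here, percent growth, reads 100 for growth as untreated, 0 for no net growth and -100 for all cells dead.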 The source made the active and inactive calls. Rule for the calls: active = growth percent below 10; inactive = the rest.
Assays:
Test in all cases: NCI-60 one-dose screen, 48 h (100 = growth as untreated, 0 = no growth, -100 = all killed)
Settings in all cases: 10 µM unless noted
SR leukemia = system: SR leukemia
RPMI-8226 leukemia = system: RPMI-8226 leukemia
OVCAR-8 ovarian = system: OVCAR-8 ovarian
OVCAR-5 ovarian = system: OVCAR-5 ovarian
OVCAR-4 ovarian = system: OVCAR-4 ovarian
SK-OV-3 ovarian = system: SK-OV-3 ovarian
IGROV1 ovarian = system: IGROV1 ovarian
OVCAR-3 ovarian = system: OVCAR-3 ovarian
HS 578T breast = system: HS 578T breast
NCI/ADR-RES ovarian = system: NCI/ADR-RES ovarian
T-47D breast = system: T-47D breast
BT-549 breast = system: BT-549 breast
MDA-MB-435 melanoma = system: MDA-MB-435 melanoma
SW-620 colon = system: SW-620 colon
MCF7 breast = system: MCF7 breast
HCT-116 colon = system: HCT-116 colon
HCC-2998 colon = system: HCC-2998 colon
KM12 colon = system: KM12 colon

Measured: growth

CCOC(=O)c1cc(C(=O)c2cc(OC)cc(OC)c2)n2ncccc12
inactive: SR leukemia 32.3% | RPMI-8226 leukemia 28.9% | OVCAR-8 ovarian 38.2% | OVCAR-5 ovarian 92.2% | OVCAR-4 ovarian 71.4% | SK-OV-3 ovarian 19.6% | IGROV1 ovarian 56.4% | HS 578T breast 31.5% | T-47D breast 32.9% | BT-549 breast 18.4% | SW-620 colon 18.4% | MCF7 breast 24.8% | HCT-116 colon 13.5% | HCC-2998 colon 66.7% | KM12 colon 27.8%
active: OVCAR-3 ovarian 0.928% | NCI/ADR-RES ovarian 7.11% | MDA-MB-435 melanoma 1.18%

COC12C=C/C(=C(/C(=O)OCc3ccccn3)C(=O)CCCCCCCCC3(OC)C=C/C(=C(/C(=O)OCc4ccccn4)C(=O)CCCCCCCC1)O3)O2
inactive: OVCAR-8 ovarian 16.8% | OVCAR-5 ovarian 34.9% | OVCAR-4 ovarian 28.8% | SK-OV-3 ovarian 46.3% | HS 578T breast 49.7% | T-47D breast 18.5%
active: SR leukemia -9.81% | RPMI-8226 leukemia -14.8% | IGROV1 ovarian -39.1% | OVCAR-3 ovarian -36.3% | NCI/ADR-RES ovarian 7.96% | BT-549 breast -26.9% | MDA-MB-435 melanoma -23.6% | SW-620 colon 8.34% | MCF7 breast -0.915% | HCT-116 colon -59.7% | HCC-2998 colon -82.6% | KM12 colon -76.2%

COc1cc(NC(=O)c2cncnc2Nc2ccc3c(ccn3Cc3cccc(F)c3)c2)cc(OC)c1
active: MDA-MB-435 melanoma -4.76%
inactive: SR leukemia 19.7% | RPMI-8226 leukemia 63.5% | OVCAR-8 ovarian 65.8% | OVCAR-5 ovarian 71.7% | OVCAR-4 ovarian 95.1% | SK-OV-3 ovarian 67% | IGROV1 ovarian 50.8% | OVCAR-3 ovarian 23% | HS 578T breast 51% | NCI/ADR-RES ovarian 42.1% | T-47D breast 70.9% | BT-549 breast 68.1% | SW-620 colon 29.6% | MCF7 breast 28.2% | HCT-116 colon 44.5% | HCC-2998 colon 72.9% | KM12 colon 34.8%

C[C@H]1c2ccccc2CN1CCCOc1cc2c(cc1OCC1CC1)C1(CCCC1)C(N)=N2
inactive: SR leukemia 13.8% | RPMI-8226 leukemia 17.6% | OVCAR-8 ovarian 65.9% | OVCAR-5 ovarian 70.5% | OVCAR-4 ovarian 48.8% | SK-OV-3 ovarian 90.2% | IGROV1 ovarian 54.8% | OVCAR-3 ovarian 76.9% | HS 578T breast 56% | NCI/ADR-RES ovarian 68% | BT-549 breast 78% | MDA-MB-435 melanoma 36.4% | SW-620 colon 15% | MCF7 breast 22.5% | KM12 colon 49.6%
active: T-47D breast 0.245% | HCT-116 colon 7.48% | HCC-2998 colon -55.3%

Nc1ncc(-c2ccc3ncnc(N4CCc5cc(F)c(Cl)cc54)c3c2)cc1C(F)(F)F
inactive: RPMI-8226 leukemia 16.4% | OVCAR-8 ovarian 33.1% | OVCAR-5 ovarian 20.8% | OVCAR-4 ovarian 33.4% | SK-OV-3 ovarian 31.9% | OVCAR-3 ovarian 31.7% | NCI/ADR-RES ovarian 19.5% | T-47D breast 20.4% | BT-549 breast 14.8% | SW-620 colon 38.2% | HCT-116 colon 21.3% | HCC-2998 colon 36.2% | KM12 colon 40.2%
active: SR leukemia -8.86% | IGROV1 ovarian -42.6% | HS 578T breast -4.39% | MDA-MB-435 melanoma 0.606% | MCF7 breast 8.11%

COc1cc2ncnc(Nc3ccc(S(=O)(=O)Nc4cc(C)on4)cc3)c2cc1OCCCN1CCOCC1
inactive: SR leukemia 103% | RPMI-8226 leukemia 106% | OVCAR-8 ovarian 98.2% | OVCAR-5 ovarian 106% | OVCAR-4 ovarian 94.8% | SK-OV-3 ovarian 95% | IGROV1 ovarian 108% | OVCAR-3 ovarian 113% | HS 578T breast 103% | NCI/ADR-RES ovarian 106% | T-47D breast 84.4% | BT-549 breast 91.6% | MDA-MB-435 melanoma 106% | SW-620 colon 106% | MCF7 breast 96.1% | HCT-116 colon 102% | HCC-2998 colon 107% | KM12 colon 103%

CN(Cc1ccccc1)c1nc(Cl)c(C2CC(c3ccc(Cl)cc3)=NN2c2cc(Cl)cc(Cl)c2)s1 (stereo unspecified)
inactive: SR leukemia 109% | RPMI-8226 leukemia 81.4% | OVCAR-8 ovarian 106% | OVCAR-5 ovarian 113% | OVCAR-4 ovarian 97.6% | SK-OV-3 ovarian 92.9% | IGROV1 ovarian 102% | OVCAR-3 ovarian 109% | HS 578T breast 116% | NCI/ADR-RES ovarian 102% | T-47D breast 84.9% | BT-549 breast 101% | MDA-MB-435 melanoma 103% | SW-620 colon 98.8% | MCF7 breast 79.8% | HCT-116 colon 88.6% | HCC-2998 colon 90.9% | KM12 colon 103%

CC(C)n1cc(C2=C(c3cccc4ccccc34)C(=O)NC2=O)c2cc(Br)ccc21
inactive: SR leukemia 25.8% | RPMI-8226 leukemia 92.1% | OVCAR-8 ovarian 72.7% | OVCAR-5 ovarian 89.8% | OVCAR-4 ovarian 64.9% | SK-OV-3 ovarian 64% | IGROV1 ovarian 69.9% | OVCAR-3 ovarian 20.7% | HS 578T breast 45.8% | NCI/ADR-RES ovarian 21.1% | T-47D breast 90% | BT-549 breast 92.6% | MDA-MB-435 melanoma 61.6% | SW-620 colon 46.7% | MCF7 breast 76.1% | HCT-116 colon 35.4% | HCC-2998 colon 52.1% | KM12 colon 36.5%

Cc1nn(C)c2ncnc(Nc3ccccc3Br)c12
inactive: SR leukemia 84.8% | RPMI-8226 leukemia 95.2% | OVCAR-8 ovarian 106% | OVCAR-5 ovarian 99.6% | OVCAR-4 ovarian 109% | SK-OV-3 ovarian 99% | IGROV1 ovarian 105% | OVCAR-3 ovarian 108% | HS 578T breast 101% | NCI/ADR-RES ovarian 107% | T-47D breast 94.8% | BT-549 breast 108% | MDA-MB-435 melanoma 106% | SW-620 colon 106% | MCF7 breast 95.6% | HCT-116 colon 110% | HCC-2998 colon 108% | KM12 colon 108%

COc1ccc(C(=O)C2OC3=C(C(=O)CC(C)(C)C3)C2c2cccc(Oc3ccccc3)c2)cc1 (stereo unspecified)
inactive: SR leukemia 71.2% | RPMI-8226 leukemia 85.7% | OVCAR-8 ovarian 88.9% | OVCAR-5 ovarian 97.6% | OVCAR-4 ovarian 86.3% | SK-OV-3 ovarian 91.4% | IGROV1 ovarian 95.9% | OVCAR-3 ovarian 103% | HS 578T breast 93.4% | NCI/ADR-RES ovarian 92.7% | T-47D breast 76% | BT-549 breast 92.1% | MDA-MB-435 melanoma 90.8% | SW-620 colon 93.6% | MCF7 breast 89.3% | HCT-116 colon 84.6% | HCC-2998 colon 113% | KM12 colon 94.6%

COc1ccc(-c2ccc(-c3ccc(C(=N)N)o3)o2)cc1
active: SR leukemia -4.13% | OVCAR-3 ovarian -27.8% | MDA-MB-435 melanoma -65.4% | HCT-116 colon -5.19% | HCC-2998 colon -48.7%
inactive: RPMI-8226 leukemia 14.3% | OVCAR-8 ovarian 28.9% | OVCAR-5 ovarian 38.4% | OVCAR-4 ovarian 58.8% | SK-OV-3 ovarian 35.8% | IGROV1 ovarian 57.1% | HS 578T breast 56.2% | NCI/ADR-RES ovarian 14.4% | T-47D breast 26.7% | BT-549 breast 59.6% | SW-620 colon 12.9% | MCF7 breast 10.4% | KM12 colon 11%

CCOc1ccccc1NC(=O)CCC(=O)OC
inactive: SR leukemia 97.8% | RPMI-8226 leukemia 104% | OVCAR-8 ovarian 119% | OVCAR-5 ovarian 110% | OVCAR-4 ovarian 95.4% | SK-OV-3 ovarian 103% | IGROV1 ovarian 100% | OVCAR-3 ovarian 108% | HS 578T breast 106% | NCI/ADR-RES ovarian 113% | T-47D breast 88.7% | BT-549 breast 106% | MDA-MB-435 melanoma 102% | SW-620 colon 104% | MCF7 breast 90.4% | HCT-116 colon 97.5% | HCC-2998 colon 99.5% | KM12 colon 100%

CC/C(=C(/c1ccc(Cl)cc1)c1ccc(OCCN2CCCCCC2)cc1)c1ccccc1
active: SR leukemia 6.94%
inactive: RPMI-8226 leukemia 48.9% | OVCAR-8 ovarian 84.8% | OVCAR-5 ovarian 85.2% | OVCAR-4 ovarian 79.6% | SK-OV-3 ovarian 114% | IGROV1 ovarian 97.3% | OVCAR-3 ovarian 93.9% | HS 578T breast 89.7% | NCI/ADR-RES ovarian 90.8% | T-47D breast 68.5% | BT-549 breast 114% | MDA-MB-435 melanoma 90.5% | SW-620 colon 44.7% | MCF7 breast 76.3% | HCT-116 colon 62.7% | HCC-2998 colon 97.8% | KM12 colon 55%

Cc1cc(C)n(C(=O)CSc2nc3sc4c(c3c(=O)n2-c2ccccc2)CCCCC4)n1
inactive: SR leukemia 97.8% | RPMI-8226 leukemia 103% | OVCAR-8 ovarian 100% | OVCAR-5 ovarian 105% | OVCAR-4 ovarian 94.2% | SK-OV-3 ovarian 99% | IGROV1 ovarian 107% | OVCAR-3 ovarian 104% | HS 578T breast 96.8% | NCI/ADR-RES ovarian 104% | T-47D breast 89.9% | BT-549 breast 100% | MDA-MB-435 melanoma 105% | SW-620 colon 102% | MCF7 breast 95.1% | HCT-116 colon 104% | HCC-2998 colon 109% | KM12 colon 105%

COc1ccc(-c2cc(-c3ccc(N(C)C)cc3)nc(NC(=O)c3cccnc3)n2)cc1
inactive: SR leukemia 86.4% | RPMI-8226 leukemia 95.3% | OVCAR-8 ovarian 99.3% | OVCAR-5 ovarian 105% | OVCAR-4 ovarian 103% | SK-OV-3 ovarian 103% | IGROV1 ovarian 102% | OVCAR-3 ovarian 106% | HS 578T breast 104% | NCI/ADR-RES ovarian 102% | T-47D breast 85.6% | BT-549 breast 119% | MDA-MB-435 melanoma 103% | SW-620 colon 101% | MCF7 breast 81.9% | HCT-116 colon 102% | HCC-2998 colon 120% | KM12 colon 98.3%

O=C(NC1CCCCCC1)c1ccc2c(=O)n3c(nc2c1)CCCCC3
inactive: SR leukemia 116% | RPMI-8226 leukemia 87% | OVCAR-8 ovarian 101% | OVCAR-5 ovarian 111% | OVCAR-4 ovarian 76.2% | SK-OV-3 ovarian 108% | IGROV1 ovarian 94.2% | OVCAR-3 ovarian 110% | HS 578T breast 83% | NCI/ADR-RES ovarian 91.3% | T-47D breast 100% | BT-549 breast 100% | MDA-MB-435 melanoma 112% | SW-620 colon 101% | MCF7 breast 100% | HCT-116 colon 104% | HCC-2998 colon 121% | KM12 colon 115%

C=C(C)[C@@H]1CC[C@]2(C#N)CC[C@]3(C)[C@H](CC[C@@H]4[C@@]5(C)CCCNC(C)(C)[C@@H]5CC[C@]43C)[C@@H]12
active: SR leukemia -26% | RPMI-8226 leukemia -18.6% | SW-620 colon 2.83% | HCC-2998 colon -40.2%
inactive: OVCAR-8 ovarian 82.7% | OVCAR-5 ovarian 88.6% | OVCAR-4 ovarian 72.4% | SK-OV-3 ovarian 118% | IGROV1 ovarian 46.4% | OVCAR-3 ovarian 70.1% | HS 578T breast 91.8% | NCI/ADR-RES ovarian 88.3% | T-47D breast 78.8% | BT-549 breast 96.1% | MDA-MB-435 melanoma 44.2% | MCF7 breast 20% | HCT-116 colon 41.6% | KM12 colon 41%
